Among all 69,000 compounds or so, about 8,600 (12%) showed an effect of 50% or more. The entries come from a sample that favours strong results as a whole.
What follows are molecules tested on Plasmodium berghei (assay: Screen against P. berghei liver stage (PbLuc), transformed with Luciferase, at 10uM). Settings: tested at 10 uM.
Assay type: functional, HepG2

Row | SMILES | INHIBITION [%]
1 | c1csc(CNc2ccccc2Cn2cncn2)c1 | -56.8
2 | COc1ccc(CN2C[C@@H]3CCCO[C@@H]3[C@H](NS(C)(=O)=O)C2)cc1 | 2.01
3 | COCCN1CC(C(=O)Nc2ccc3c(c2)CCC(=O)N3C)CC1=O (configuration not stated) | -22.6
4 | Cc1cc(C(=O)N2CCCC(n3cncn3)C2)on1 (configuration not stated) | -23.9
5 | CCc1ccc(CN2CCCn3c(nc(Cn4ccnc4)cc3=O)C2)o1 | -2.17
6 | CNC(=O)CCc1cc(C)nc(C2CCN(CC(=O)N(C)C)CC2)c1 | 23.3
7 | CCN(CC1CCOC1)C(=O)Nc1ccc(N2CCCCC2)nc1 (configuration not stated) | -8.83
8 | Cc1nn(C(=O)c2cccnc2)c(C)c1C | 64.6
9 | CC(C)Nc1cc(N2CCCC3(CN(C)C(=O)O3)C2)ncn1 (configuration not stated) | 17.4
10 | O=C(c1ccncn1)N1C[C@@H]2CN(Cc3cccnc3)CCO[C@@H]2C1 | 17.5
11 | Cc1cnn(CC(C)NCc2nc(-c3cccnc3)no2)c1 (configuration not stated) | 15.1
12 | Cc1ncc(C)c(N2Cc3cnn(Cc4ccc(F)cc4)c3C2)n1 | 32.5
13 | O=C(NCC1CC1)Nc1cnc2ccc(F)cc2c1O | 23.2
14 | CCOc1nc2cnccc2n(CC(=O)NCCc2ccccc2)c1=O | 33.9
15 | CCNC(=O)COc1cc(CC)c2c(C)nn(-c3ccc(C)cc3)c2n1 | 66.1
16 | COc1cc2cc(C(=O)NCC(=O)O)n(C)c2c(OC)c1OC | 57.3
17 | CC(=O)N1[C@@H](C(=O)NCC2CC2)C[C@@H]2CN(Cc3ccco3)C[C@@H]21 | 11.6
18 | CNc1cc(C)nc(C2COCCN2CCc2ccccc2)n1 (configuration not stated) | -2.9
19 | Cc1nnc(C2CCN(C(=O)c3cnc4ccccc4n3)CC2)s1 | 31.2
20 | Cc1c(C2CC2)n[nH]c1NC(=O)C1CCCN(C(=O)NCC(C)C)C1 (configuration not stated) | 35.7
21 | Cc1cnc(C(=O)N2Cc3ncn(C)c3C(COCC(C)C)C2)cn1 (configuration not stated) | 43
22 | c1ccc(CN2CC[C@@H]3O[C@@H](COCC4CCOCC4)CC[C@@H]32)nc1 | 22.7

Row | SMILES | INHIBITION [%]
23 | Cc1cc2n(n1)CC(CNCc1ccc(-n3cccn3)cc1)CN2 (configuration not stated) | 6.35
24 | CC(CNCc1ccc(Br)cc1)Oc1ccccn1 (configuration not stated) | 13
25 | Cc1cc(CNCC2CNc3ccnn3C2)no1 (configuration not stated) | 31
26 | Cc1cnn(C2CCCN(C(=O)c3cc(Cl)c4c(c3)OCO4)C2)c1 (configuration not stated) | 37.9
27 | c1cncc(CN2CCn3c(Cn4cncn4)cnc3C2)c1 | 31.1
28 | COc1cccc(CN(C)C(C)C(=O)Nc2nc(C)c(C)s2)c1 (configuration not stated) | 39.3
29 | Cc1nc(CNC(C)c2cccc(N3CCCC3=O)c2)cs1 (configuration not stated) | 22.7
30 | COc1c(CNCC(=O)N2CCN(C)CC2)c(C(C)C)nn1C | 42.1
31 | COc1ccccc1-c1ccc(NCc2cn3c(n2)SCC3)nn1 | 9
32 | O=C(NCc1ccco1)N1CCCCC1c1nc(C2CC2)no1 (configuration not stated) | 16
33 | CNC(=O)CCc1cc(C)nc(C2CCN(c3ccccc3)CC2)c1 | 20.24
34 | O=C1NCC2(CCCN(C(=O)c3csc(-c4cccs4)n3)C2)O1 (configuration not stated) | 22
35 | O=C(COCCOc1ccccc1)Nc1ccnn1CC1CCOC1 (configuration not stated) | 69.9
36 | Nc1ncccc1C(=O)NCc1cccc(Br)c1 | 68.9
37 | CCn1ncc(-c2cc(C(F)(F)F)nc(N3CCC(N)CC3)n2)c1C | -1.84
38 | CNC(=O)Cc1ccc(NC(=O)NCc2nc(C)sc2C)cc1 | 52.2
39 | Cc1cccc(C(C)CNC(=O)N2CCC3(C2)OCCO3)c1 (configuration not stated) | 52.6
40 | Cn1ncc2c(NCC(=O)N3CCNCC3)nc(C(C)(C)C)nc21 | 16.8
41 | COc1cc(N2C[C@H]3CN(C(=O)c4cnccn4)C[C@H]3C2)ncn1 | -1.15
42 | CC(C)N[C@@H]1CO[C@H](CNC(=O)Nc2ccccc2)[C@H]1O | 50.2
43 | O=C(c1ccc2[nH]nnc2c1)N1C[C@H](O)[C@]2(CCCO2)C1 | 4.41
44 | COCCN1CCCn2cnc(CNC3CCCC3)c2C1 | 55.5

Row | SMILES | INHIBITION [%]
45 | CC(c1nc(-c2cccnc2)no1)N(C)CCCOc1ccccc1 (configuration not stated) | 18.5
46 | COCC(=O)NCC1CCN(Cc2ccsc2)CC1 | -6.67
47 | Cc1nc(C)n(C2CCCN(C(=O)CCOCC(C)C)C2)n1 (configuration not stated) | 7.27
48 | O=C(O)Cn1nc(-c2ccccc2F)ccc1=O | 26.4
49 | CN(Cc1nccn1C)c1ccc(-c2nccn2C)nn1 | -84.1
50 | CC(NC(=O)Cn1ccc(=O)n(C)c1=O)c1ccccc1F (configuration not stated) | -27.8
51 | O=C(c1ccco1)N1CC[C@H]2[C@H]1CCN2CC1CCOCC1 | 25
52 | Cn1ccnc1CN1CCC2(CC1)CN(c1cncnc1)C(=O)CO2 | 57.9
53 | Cc1cc(=O)[nH]c(=O)n1-c1cccc(Cl)c1Cl | 17.1
54 | Cc1cc(C)n(CNc2nonc2C(N)=O)n1 | 44.1
55 | Cc1ccc(CN(CCCN2CCOCC2)Cc2cnc(C)n2C)o1 | -11.7
56 | Cc1cc(F)cc(S(=O)(=O)Nc2ccn(CCCC#N)n2)c1 | 26
57 | O=C(NCc1ccc(-n2cncn2)nc1)c1cnccn1 | 48.3
58 | CC(C)OCCCN(Cc1cnn(C)c1)Cc1ccccn1 | -51.3
59 | CCOCCNc1nc(-c2ccncc2)nc2c1CCNCC2 | -86.4
60 | COc1cccc(OCC2CCCN(Cc3ncc[nH]3)C2)c1 (configuration not stated) | 22.6
61 | CC(O)CN1CCN(C(=O)c2ccc3c(c2)COC3)CC1 (configuration not stated) | 60.5
62 | Cc1noc(C)c1CN1C[C@H](OCC2CCN(C)CC2)[C@H]2COC[C@H]21 | -12.2
63 | CCC(C)(CNC(=O)c1ccon1)NC(=O)c1ccon1 (configuration not stated) | -13.7
64 | COCC(=O)N1CCO[C@]2(CCC[C@H]2COC)C1 | 62.9
65 | CS(=O)(=O)c1ccccc1N[C@@H]1c2ccccc2C[C@@H]1O | 67.5
66 | Cc1ccc(Cl)cc1-n1nnnc1C1(N2CCCC2)CCCC1 | 33

Row | SMILES | INHIBITION [%]
67 | Cc1nc(CCNC(=O)C2CC(=O)N(C(C)C)C2)sc1C (configuration not stated) | 22.3
68 | CN(Cc1ccco1)C(=O)Nc1ccc(=O)n(C)c1 | 60.1
69 | CCOc1ncccc1CNC(=O)c1c(C)oc(C)c1C | 29.75
70 | N#Cc1ccc2c(c1)CN(C(=O)C1CC=CC1)C2c1cnco1 (configuration not stated) | 34.9
71 | COc1ccc(C)cc1C(=O)N1CCCC(n2nc(C)nc2C)C1 (configuration not stated) | -9.37
72 | CCN1CCCC(c2nc(O)c3cc(C)ccc3n2)C1 (configuration not stated) | 16.8
73 | COc1ccc(C(=O)N2CCOC3(CNCCOC3)C2)c(OC)n1 (configuration not stated) | 53.6
74 | Cc1cc(NCCNc2ccc(C#N)cn2)nc(C)n1 | -14.1
75 | CC(=O)N1CCn2c(-c3cccc(F)c3)cnc2C12CCNCC2 | 24.9
76 | CSCc1noc(CNC2CCCC(C)(C)C2)n1 (configuration not stated) | 16.9
77 | CN(C)C(=O)C1CN(Cc2ccsc2)Cc2ccnn2C1 (configuration not stated) | 52.6
78 | COCC1CN(S(=O)(=O)Cc2ccccc2)Cc2c1cnn2C (configuration not stated) | 54.1
79 | Cc1nonc1CN1CC[C@@](O)(C2CCC2)[C@H](C)C1 | 21.9
80 | O=C(c1ccoc1)N1CC[C@@H]2O[C@@H](COCCN3CCCC3)CC[C@@H]21 | 31.1
81 | CCn1c(Cn2cncn2)nnc1C1CCN(C2CCNCC2)CC1 | -3.51
82 | Cc1cccc(CN2CCO[C@H]3[C@@H](OCc4ccncc4)CC[C@@H]32)n1 | 85.6
83 | Cc1ncccc1-c1cc2cccnc2n1CCCNC(=O)C1CC1 | 25.8
84 | Cn1cc(CN2CCCC3(CCCCN3S(C)(=O)=O)C2)cn1 (configuration not stated) | 18.3
85 | Cc1ncsc1CCN(C)C(=O)CN1CCOC1=O | 61.8
86 | O=C1CSC(c2ccncc2)c2c(n(C3CCOCC3)[nH]c2=O)N1 (configuration not stated) | 52.1
87 | C[C@@H]1CN(C2CCN(c3ccccc3F)CC2)C[C@]1(C)O | 47.9
88 | COc1cccc(CC(=O)N2CC[C@@H]3NC(=O)CC[C@@H]32)c1 | -0.554

Row | SMILES | INHIBITION [%]
89 | CC(CNC(=O)c1ccc(F)cc1I)N1CCCC1 (configuration not stated) | 55.8
90 | CN(C)C[C@@H]1CCC[C@@H]2CN(c3ncccn3)C[C@@H]21 | 16.1
91 | Cc1nc(NC2CCN(C(=O)C3CC3)CC2)c2cnn(C)c2n1 | -25.2
92 | Nc1ccncc1-n1cc(CCO)cn1 | 33.3
93 | CC(=O)c1ccc(C(=O)N2C[C@@H](CN3CCCC3)[C@@H](CO)C2)cc1 | 32.5
94 | Cc1ncc(CNc2cnccc2CO)s1 | -37.7
95 | COc1ncc(NCc2cc(C#N)cs2)cc1C(N)=O | 11.4
96 | CN(Cc1ccn[nH]1)C(=O)CCC(=O)NC1CCCC1 | 31.2
97 | O=C(O)c1cnc(N2CC[C@H](N3CCOCC3)[C@H](CCCO)C2)c(Cl)c1 | 14
98 | O=C(NCCc1nncn1C1CC1)C1SCCc2ccccc21 (configuration not stated) | -4.13
99 | CC(NC(=O)c1cccs1)C(=O)Nc1cccnc1N1CCCCC1 (configuration not stated) | -36.3
100 | CC(C)OCCN1CCC(C(=O)c2cc(F)ccc2F)CC1 | -13.5
101 | CC1COCCN1Cc1nc(-c2cccc(C(F)(F)F)c2)no1 (configuration not stated) | 9.54
102 | OCCNc1cc(-c2ccccc2)ncn1 | 47.1
103 | Cc1cc(F)ccc1-c1cc(NCCO)nc2[nH]ccc12 | -13.1
104 | Cc1ccc2c(n1)N(CCn1cccn1)CCN(C(=O)CC1CC1)C2 | -1.64
105 | Cc1ccc(-c2nc(C(=O)N3CCCC(C(N)=O)C3)cs2)c(C)c1 (configuration not stated) | -79.45
106 | Cc1occc1C(=O)N1C[C@@H]2CCCO[C@@H]2[C@H](NS(C)(=O)=O)C1 | 43
107 | CN(Cc1cc(C2CC2)[nH]n1)C(=O)c1cnn2ccn(C)c12 | 14.9

Source: ChEMBL document CHEMBL4513216, “Probing the Open Global Health Chemical Diversity Library for Multistage-Active Starting Points for Next-Generation Antimalarials” (ACS Infect Dis, 2020)
